Results on 40 compounds are retold here after PubChem BioAssay (NCI).

“And” between values parts separate entries of the source, which are not always exact repeats. Identical values can stand only once. This is part of a sample that, as a whole, favours compounds with a hit. Of some 83,000 tested, about 20% had one in any assay.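 Interpretation: 100, growth as untreated; towards 0, rising growth inhibition; 0, no net growth; 0 to -100, cell death. Compounds scoring below 10 were considered active.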 A number with no mark means an inactive call. The source made the active and inactive calls.

The test system of the assay is MDA-MB-468 breast. The assay can be described thus: NCI-60 one-dose screen, 48 h (100 = growth as untreated, 0 = no growth, -100 = all killed). The conditions noted are these: 10 µM unless noted.
For the compound `O=C1CCC(N2C(=O)c3cccc(NCCCCCCOc4ccc(Nc5nccc(Nc6ccccc6)n5)cc4)c3C2=O)C(=O)N1` (stereo not given), the growth is 49.3%. For `CCCCCCNC(=O)Oc1ccc(/C(=C(/C)c2ccc(Cl)cc2)c2ccc(OCCN3CCCCCC3)cc2)cc1`, the growth is 35.9%. As to `CSC1=Nc2c(c(C)c(-c3ccccc3)n2CCCN2CCCCC2)C2=NC(=O)C[C@H](C)N12`, the growth was -18.6% (active). In the case of `O=C(Nc1ccc(Br)cc1)Nc1ccccc1Cl`, the growth was 69.2%. Take `CN(C)c1ccc2[nH]c3c(C(N)=O)cc(=O)c(=O)c=3oc2c1`: the growth is 59.2%. Turning to `Cc1ccc(NC(=O)c2ccc(Nc3ncnc4c3cnn4-c3cccc(F)c3)cc2)cc1`, the growth is 96.6%. `O=C(Nc1ccc(-n2ccc3c(NC(=O)c4ccccc4)nccc32)cc1)c1ccc(N2CCOCC2)c(C(F)(F)F)c1`: the growth is 42.7%. To `Brc1ccc(-c2nnc3c4[nH]ccc4ncn23)cc1` belongs 104%. To `Nc1ccc2cc(Br)c3ccccc3c2c1` belongs 4.15% (active); to `CCOC(=O)C1C(=O)C=C(c2ccc(OC)cc2)CC1c1sc(N(C)Cc2ccccc2)nc1Cl` (stereo not given), 58.3%; to `COc1cc2oc(-c3cccc(NC(=O)c4cccc([N+](=O)[O-])c4)c3)cc(=O)c2c(OC)c1OC`, -1.02% (active). To `CCOC(=O)Cn1c(C)c(/C=N/NC(=O)c2cc3c(ccc4ccccc43)o2)c2ccccc21` belongs 16.1%. Turning to `CCCNNC(=O)/C=C/c1ccc(CNCCc2c(C)[nH]c3ccccc23)cc1`, the growth is 32.8% [2.5 µM]. To `CN(C)c1nc(N)c2nccnc2n1` belongs 115%; to `Nc1ncnc2c1N=C(c1ccc(F)cc1)CC(c1cccc(Nc3ccnc4cc(Cl)ccc34)c1)N2` (stereo not given), 74.1%; to `Cc1ccc(N(CSc2ccc(Cl)cc2)CSc2ccc(Cl)cc2)cc1`, 91.5%.

With `NS(=O)(=O)c1ccc(N2N=C(c3cccs3)CC2c2ccccc2O)cc1` (stereo not given), the growth was 21.1%. In the case of `O=c1[nH]c(-c2ccccc2)nc2sc3cc(O)ccc3c12` it was 93.7%; in that of `C/C=C(/C)n1cnc2c(Nc3ccccn3)nc(Cl)nc21`, 93%; in that of `COc1cccc(-c2nc3sccn3c2-c2ccnc(NCCNC(=O)c3ccccc3)n2)c1`, 79.4%. In the case of `CC(C)(C)n1cc(-c2ccnc(NCCNS(=O)(=O)c3ccccc3)c2)c(-c2cccc(O)c2)n1` it was 11.1%.

With `NC(N)=Nc1ccc(Oc2cccc(NC(N)=Nc3ccc(Cl)c(C(F)(F)F)c3)c2)cn1`, the growth is 6.72% (active). In the case of `COc1ccc(C(=O)c2cc3c(N)c(C(=O)Nc4cccc(Cl)c4C)sc3nc2C)cc1`, the growth was -2.98% (active).

As to `O=C(O)c1cc(N=Nc2ccc(-c3ccc(N=Nc4c(S(=O)(=O)O)cc5ccc(Nc6ccccc6)cc5c4O)cc3)cc2)ccc1O`, the growth was 124%. In the case of `CS(=O)(=O)Cc1cnc(C2OCCO2)s1` it was 97.7%. In the case of `Nc1nc2c(c3ncncc13)C(c1cccc(C(F)(F)F)c1)Cc1ncncc1-2` (stereo not given) it was -10.4% (active). In the case of `CN(C)c1ccc2c(c1)OC(N)=C(C#N)C2c1ccc2c(c1)CCO2` (stereo not given), the growth was 18.3%.

Take `COc1ccc(CN2C(=O)OC(C)(COC(C)=O)C2=O)cc1` (stereo not given): the growth is 92.9%. In the case of `COc1ccc(C(=O)NC(=O)Nc2ccc3c(c2)NC(=O)/C3=C\c2[nH]c(C)c(C(=O)O)c2C)cc1` it was 76.2%; in that of `Nc1[nH][nH]c(=O)c1N=Nc1ccccc1`, 105% and 98.5%; in that of `N#CC1=C(N)Oc2c(sc3c(F)cccc23)C1c1ccc(Cl)cc1` (stereo not given), -42.2% (active). For the compound `COc1ccc(-c2nc3ccc(-c4nc5ccc(N6CCN(c7ccccc7)CC6)cc5[nH]4)cc3[nH]2)cc1OC`, the growth is -46.1% (active). To `COc1ccc(/C=C2\CCC3C(CCCC34OCCO4)C2=O)cc1` (stereo not given) belongs 70.5%. In the case of `CCOC(=O)c1ccc(N(CCC(=O)O)C(C)=O)cc1` it was 99.9%; in that of `CCOc1nc(-c2ccccc2)cc2c(O)c(C(=O)N/N=C/c3ccc(N(C)C)cc3)[nH]c(=O)c12`, 158%; in that of `O=C(NCCCO)c1cc(Cl)ccc1O`, -12.2% (active). For `O=c1cc(-c2ccccc2)[nH]c(=S)[nH]1`, the growth was 115%. Take `Cc1ccccc1NC(=O)c1sc2nc3c(cc2c1N)C(=O)CCC3`: the growth was -4.56% (active). To `COc1cc(NC(=O)Nc2cnc(Nc3ccc(N4CCOCC4)cc3)nc2Oc2ccc(C(F)(F)F)cc2)cc(OC)c1` belongs 110%. To `CC(=O)c1ccc(-n2cc(CN3CCN(c4cc5c(cc4F)c(=O)c(C(=O)O)cn5C4CC4)CC3)nn2)cc1` belongs 72.5%.
